Hit rate of the full screen: of about 1,200 compounds, about 810 (68%) were called active. No rule for the calls is given here. So high a share suggests a set chosen from earlier hits. These entries were drawn from the full list. Entries with a potency or affinity are not part of this list.
Assay: TRPM1 promoter luciferase signal decrease, dose response, MITF inhibitor project, cell-based, SK-MEL-5, cherry-picked, set 3 (AID 493073)
Conditions: SK-MEL-5 TRPM1 promoter luciferase, 24 h; series mostly up to 35 µM

outcome, inactive:
O=C(/C=C/c1ccc2c(c1)OCCO2)c1ccccc1, O=C(Nc1ccccc1F)c1ccc2c(c1)OCO2, CC(=O)N(c1nnc(-c2cccc(C)c2)s1)C1CCCC1, C/C(=N\Nc1nccnc1Cl)c1ccc(O)c(C)c1, CCCOc1ccc(-c2c(=O)n(O)c3ccccc3[n+]2[O-])cc1, COc1ccc(C(=O)CN2Cc3ccccc3C2=N)cc1, CN1CCN(CCCOc2ccc(-c3ccccc3)cc2)CC1, O=C(c1ccc(F)cc1)N1CCC(c2ccccc2)C1 (centres undefined), COc1ccc(NC(=O)c2cc3ccccc3oc2=O)c(OC)c1, COc1ccc2oc(=O)c(C(=O)Nc3ccccc3C)cc2c1, COc1ccc(N/C=C\C(=O)c2ccc3ccccc3c2)cc1, COc1ccc(COC(=O)c2n[nH]c3ccccc23)cc1F, Cc1ccc(C(CNS(=O)(=O)c2ccc(Br)cc2)N2CCN(C)CC2)cc1 (centres undefined), COc1ccc(/C=C/c2cc(C(F)(F)F)on2)cc1, Cc1cccc(OCc2nc3ccccc3n2C)c1, O=C(/C=C/c1ccc2c(c1)OCO2)N1CCCCC1, O=C(Nc1ccccc1)C1Cc2ccccc2CN1C(=O)c1ccco1 (centres undefined), CC(=O)Oc1ccc(C)cc1-n1nc2ccccc2n1, CC(C)C(=O)Nc1ccc2nn(-c3ccc(F)cc3)nc2c1, CCOCCCNC(=O)/C(C#N)=C/c1ccc([N+](=O)[O-])o1, O=C(Cc1ccccc1)Nc1ccc(NC(=O)c2ccco2)nc1, COc1ccc2oc(=N)c(C(=O)Nc3ccccc3Cl)cc2c1, CCOC(=O)c1ccc2nc(C)c(CCC(C)=O)c(Cl)c2c1, Cc1nc(NCCOc2ccccc2)sc1C(=O)Nc1ccccc1, CCOC(=O)c1sc(NC(=O)Nc2ccc(Cl)cc2)nc1C, Cn1c(/C(C#N)=C/c2ccc(-c3ccc(S(N)(=O)=O)cc3)o2)nc2ccccc21, COc1ccc(/C=N/Nc2ccccn2)cc1OC, S=c1[nH]nc(-c2ccco2)n1/N=C/C(Cl)=C/c1ccccc1, Nc1ccccc1SC1CC(=O)N(c2ccc3c(c2)OCCO3)C1=O (centres undefined), COc1ccccc1N1CCN(/N=C/c2cccc(Cl)c2)CC1, Cc1csc(NC(=O)Cc2c(F)cccc2Cl)n1, Clc1ccc(-c2noc(CN3CCOCC3)n2)cc1, Cc1ccc(NC(=O)c2cnc3ccccc3n2)cc1C, O=C(CC(=O)c1ccccc1)Nc1ccccc1, COc1ccc(-c2noc(-c3cccs3)n2)cc1OC, CCc1nc2oc3ccc(C)cc3c(=O)c2cc1C(=O)OC, CCOc1ccc2nc(NC(=O)Cc3cccs3)sc2c1, Cc1[nH]nc(Nc2ccc(Br)cc2)c1[N+](=O)[O-], CS/C(N)=N/N=C/c1ccc2c(c1)OCO2, COc1cccc(/C=N/Nc2nc3ccccc3[nH]2)c1OC, COc1ccccc1N1CCN(/N=C\c2ccccc2)CC1, CC(C)c1ccc(C(=O)Nc2cccnc2)cc1, COC(=O)c1ccc(/C=N/Nc2nc(C)c(C)s2)cc1, O=C(CSc1nc2ccccc2[nH]1)c1ccc2c(c1)OCO2, O=C(Nc1ccc(Br)cc1)c1ccc2c(c1)OCO2, CCOc1ccc2cc(C#N)c(SCC(=O)OC)nc2c1, CC(=O)Nc1ccc(-c2nc3ccccc3o2)cc1, Cc1occc1C(=O)N/N=C/c1ccc(OCc2ccccc2)cc1, CCc1nc2oc3ccccc3c(=O)c2cc1C(=O)OC, COc1ccc(-c2csc(Nc3ccccn3)n2)cc1OC, Cc1nc(-c2ccccn2)sc1C(=O)Nc1ccc(F)cc1F, COCn1c(COc2ccccc2)nc2ccccc21, Cc1ccc(-n2cc(CNCCCn3cccn3)c(-c3cccc(C)c3)n2)cc1, Cc1oc(=O)c(NC(=O)c2ccccc2)cc1C(=O)c1ccccc1, CN(C)c1ccc(NC(=O)Nc2ccc3c(c2)nnn3C)cc1, CN(C)c1ccc(CNc2ccccn2)cc1, CN(C)c1ccc(/C=N/N2CCN(c3ccccn3)CC2)cc1, CC(C)OC(=O)CSc1nc2cc3c(cc2cc1C#N)OCO3, O=C(Nc1ccc(N2CCOCC2)c(Cl)c1)c1cccc(F)c1, Cc1ccc(N2C(=O)c3ccc(N)cc3C2=O)cc1C, Oc1ccc(-c2nnc(SCC3CCCCC3)o2)cc1, COc1ccc(/C=C2\Sc3ccc(C(=O)NCCN4CCCCCC4)cc3N(C)C2=O)cc1, CCCC1=Nc2cc(C(=O)NCCN3CCCC3)ccc2Sc2ccccc21, CCN1CCN(CCCNC(=O)c2ccc3c(Cl)c4c(nc3c2)CCCC4)CC1, COc1ccc(C[C@H]2CN3C(=NC[C@@H]3C(C)C)N2CCNC(=O)c2ccc(C)c(Br)c2)cc1, Cc1ccc(-c2noc(-c3ccno3)n2)cc1, Cc1ccc2[nH]c(=O)c(CN(CCCN(C)C)C(=O)Nc3cccc(Cl)c3)cc2c1, O=C(NCc1ccc2c(c1)OCO2)c1cc(=O)[nH]c2ccccc12, Nc1c(N(CCC2=CCCCC2)C(=O)COc2ccc(F)cc2)c(=O)[nH]c(=O)n1Cc1ccccc1, O=C(NCc1csc(-c2cccs2)n1)C1CCC1, CCOc1ccc(NC(=O)c2ccc3snnc3c2)cc1, O=C(Nc1ccc(Cl)cc1)OCc1ccccn1, O=C(Nc1ccc2c(c1)OCCO2)c1cccc(Cl)c1Cl, O=C(Nc1ccc2c(c1)OCCO2)c1ccoc1, O=C1CN(c2ccccc2)C(=S)N1C(=O)c1ccccc1, COc1ccc(NC(=O)c2cc(F)cc(F)c2)cc1Cl, O=[N+]([O-])c1ccc(N/N=C/C=C/c2ccco2)cc1, CCN(CC)CC(=O)Nc1scc2c1c(=O)oc1ccccc12, Fc1ccc(-c2nnc(-c3ccc(F)cc3)o2)cc1, CCOC(=O)c1ccc(NC(=O)Cc2cccs2)cc1, CCc1ccc(Nc2nc(C)cc(C)n2)cc1, C/C(=C\c1ccccc1)C(=O)Nc1ccc(Cl)cn1, O=C(N/N=C/C(Cl)=C\c1ccccc1)c1cccs1, Brc1cccc(/C=N/Nc2nn[nH]n2)c1, Cc1ccc2cc(NC(=O)Cc3ccccc3)ccc2n1, CN(c1cccc(NC(=O)COc2ccc(Cl)cc2Cl)c1)S(C)(=O)=O, O=C(Nc1ccccc1)O/N=C/c1ccc(F)cc1, O=C(N/N=C/c1ccccc1)c1ccco1, O=C(C[n+]1cc(-c2ccc(F)cc2)n2c1CCC2)c1cccs1, COc1ccc(C(=O)Nc2ccc3ccccc3c2)cc1OC, COc1cc(-c2nnc(-c3ccco3)o2)ccc1OCc1ccccc1, CCOC(=O)C1(Cc2ccccc2)CCCN(CCCn2cccn2)C1 (centres undefined), CCOc1ccc(-c2nnc(-c3cccs3)o2)cc1OCC, O=C(COc1ccc2c(c1)CCC2)N1CCc2ccccc21, Oc1cc(NCc2cccnc2)ccc1-c1nc2ccccc2o1, Cc1ccc2nc(-c3cccnc3)oc2c1, O=C(Nc1ccccc1Cl)c1cc(=O)c2ccccc2o1, CC(C)c1ccc(CNc2ncccn2)cc1, COCc1nc(-c2ccc(-c3ccccc3)nc2OC)no1, COc1cc(CN2CCC(Cc3ccccc3)CC2)cc(OC)c1OC, COc1ccc(S(=O)NC2CCCCC2)c(OC)c1C (centres undefined), O=C(CCCCC(=O)NN=Cc1ccccc1O)NN=Cc1ccccc1O, CC(C)C(NC(=O)OCc1ccccc1)C(=O)OCC(=O)N1CCCCC1 (centres undefined), Cc1ccc2c(COC(=O)c3n[nH]c4ccccc34)cc(=O)oc2c1, N#Cc1ccc(-c2cccnc2)nc1SCC(=O)c1ccccc1, CS(=O)(=O)c1ncc(Cl)c(C(=O)Nc2ccc3ccccc3c2)n1, O=C(CCCCl)NC(=S)Nc1ccc(N2CCOCC2)cc1, CCNc1nc(N)c(C(=O)c2ccc(Cl)s2)s1, COc1ccc(-c2nc(-c3ccncc3)no2)cc1OC, c1ccc(OCc2nn3c(-c4ccccn4)nnc3s2)cc1, COc1cccc(/C=N/NC(=O)CN2CC(c3ccccc3)CC2=O)c1OC (centres undefined), Cc1cc(/C=C(\C#N)C(=O)O)c(C)n1CC(C)C, CSCCNC(=O)c1ccc2nc(Cc3ccccc3F)oc2c1, Cc1nc2ccc(NC(=O)c3ccco3)cc2nc1C, O=C(Nc1ccc2nc(-c3ccccc3)[nH]c2c1)c1ccco1, Cc1nc(NC(=O)C2CC2)sc1C(=O)Nc1ccccc1Cl, CN(C)c1ccc(/C=N\NC(=O)c2cccc3cc[nH]c23)cc1, O=C(CSCc1c(F)cccc1F)Nc1ccccc1, O=C(CCC1CCCN(C(=O)c2cc3ccccc3o2)C1)NCc1ccc(F)c(F)c1 (centres undefined), CN(C)CCCNc1nc2sc3c(c2c(=O)n1CCc1ccccc1)CCCCC3, CCOC(=O)C1CCCN(C(=O)C2CCN(S(=O)(=O)CC)CC2)C1 (centres undefined), N/C(=N\OC(=O)c1ccc(Cl)cc1Cl)c1ccncc1, CC(C)S(=O)(=O)c1csc(C(=O)Nc2ccc(F)cc2)c1N, C/C(=N\Nc1cc(N2CCOCC2)ncn1)c1ccccc1

— PubChem BioAssay AID493073 (Broad Institute, 2011)
